In PubChem BioAssay AID1063 (University of Pittsburgh Molecular Library Screening Center, 2008):
Out of some 200,000 compounds screened, about 18,000 (9%) were called active. The sample holds actives, similar compounds and a random draw of the others, so the mix is not that of the screen. Unmarked numbers belong to inactive results. No stated cut-off is given here; in the data, active means inhibition above about 50%; inactive means the rest.

Assay: antileishmanial activity against promastigotes – primary screen (AID 1063);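 further: promastigotes grown with compound for 44 hours at 28 °C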
Settings: Leishmania major promastigotes, resazurin fluorescence viability; at 10 µM; stronger effect = higher value
For `CC1CC(C)CN(C/C=C/c2ccccc2[N+](=O)[O-])C1` (stereo unspecified), the inhibition was 83.9% (active).
For `CC(C)(C)NC(=O)c1ccc(Cn2cc(C(F)(F)F)ccc2=O)cc1`, the inhibition was -0.17%.
`O=C(c1ccncc1)c1ccc([N+](=O)[O-])cc1` gave an inhibition of 5.83%.
In the case of `O=C1/C(=C/c2cccs2)CCC1C1CCCC1` (stereo unspecified), the inhibition is reported as -9.7%.
`Cc1c(NC(=S)NC(=O)CCc2ccccc2)c(=O)n(-c2ccccc2)n1C` showed an inhibition of -2.93%.
`CCn1c(SCc2ccccc2)nc2c(c1=O)SCC2` gave an inhibition of -0.56%.
With `O=C(COc1ccc(S(=O)(=O)N2CCCCC2)cc1)NCc1ccccn1` the inhibition was -4.35%.
In the case of `COCCn1c(N)c(N(Cc2ccccc2)C(=O)C2CCCCC2)c(=O)[nH]c1=O`, the inhibition is reported as -6%.
In the case of `COC(=O)c1ccccc1NC(=O)CN(Cc1ccc(Cl)cc1)S(C)(=O)=O`, the inhibition is reported as 36.9%.
`CN(C)c1ccc(NC(=O)CSc2n[nH]c(-c3ccco3)n2)cc1` showed an inhibition of 47%.
For `COc1ccc(S(=O)(=O)N(C)CC(=O)N2CCCC2)cc1Cl`, the inhibition was -0.12%.
Work on `Cn1cc(/C=C/C(=O)N2CCCC(C(=O)c3ccc(C(F)(F)F)cc3)C2)cn1` (stereo unspecified) yielded an inhibition of -7.13%.
`O=C(Nc1ccc2nc3n(c(=O)c2c1)CCCCC3)c1ccccc1Cl` showed an inhibition of 0.22%.
Work on `Cc1cc([N+](=O)[O-])nn1CC(=O)Nc1ccc(Cc2ccncc2)cc1` yielded an inhibition of -0.44%.
In the case of `N#CCC(=O)N/N=C/c1ccc(SCC(=O)Nc2ccccc2)o1`, the inhibition is reported as -1.51%.
With `S=C(Nc1cccc(Br)c1)N1CCn2cccc2C1c1cccnc1` (stereo unspecified) the inhibition was 91.2% (active).
With `CCOC(=O)C1=C(c2ccc(OC)cc2)C(=O)c2ccccc2C1=O` the inhibition was 101% (active).
In the case of `CC(C)Cn1c(N2CCN(C(=O)/C=C/c3ccccc3)CC2)nc2ccccc21`, the inhibition is reported as 5.8%.
For `CS(=O)(=O)N(CC(=O)N1CCCC1)Cc1ccccc1`, the inhibition was -5.77%.
`CCCCCCn1c(CN2CCCCC2)nc2c1c(=O)n(C)c(=O)n2C` gave an inhibition of 6.89%.
With `COc1cccc(OCCCN2CCCCCC2)c1` the inhibition was 91.6% (active).
With `O=S(=O)(O)c1nc2ccccc2n1Cc1ccc(Cl)cc1` the inhibition was -5.39%.
`CCCCn1nc(C(=O)Nc2ccc(S(=O)(=O)Nc3ncccn3)cc2)c2ccccc2c1=O` showed an inhibition of -10.7%.
With `COC(=O)c1ccc(NC(=O)c2ccccc2NS(=O)(=O)c2ccccc2)cc1` the inhibition was -3.45%.
Compound `Cc1cccc2cc(C#N)c(N3CCCC3)nc12` has an inhibition of 4.74%.
Work on `COC(=O)c1c(NC(=O)CCCC(=O)O)sc2c1CCCCC2` yielded an inhibition of -4.64%.
For `CCCC(O)(c1ccc(OC)cc1)C(CN(C)C)c1ccccc1` (stereo unspecified), the inhibition was -1.91%.
`Cc1cc(C)c(C#N)c(N2CCC(C(N)=O)CC2)n1` showed an inhibition of -0.97%.
For `COc1cc2c(cc1O)C(SC)=NC(C)(C)C2`, the inhibition was 77.2% (active).
With `Cc1cccc(N2CCN(C(=O)c3ccccc3NC(=O)C3CCCCC3C(=O)O)CC2)c1` (stereo unspecified) the inhibition was -7.46%.
`CC(C)(C)c1nc(NCC2CCCO2)c2nnn(Cc3ccccc3)c2n1` (stereo unspecified) gave an inhibition of 2.46%.
`CCCC(=O)NC(=S)Nc1ccc(CN2CCOCC2)cc1` showed an inhibition of 5.07%.
For `CN1CCN(c2nc(Nc3ccc(O)cc3)nc3ccccc23)CC1`, the inhibition was 99.9% (active).
In the case of `c1ccc(-c2cc(-c3nnc4sc(-c5ccccn5)nn34)[nH]n2)cc1`, the inhibition is reported as 84.6% (active).
In the case of `Cc1ccc(NC(=O)Cn2c(=O)n(CCC(=O)NC3CCN(Cc4ccccc4)CC3)c(=O)c3ccccc32)cc1`, the inhibition is reported as 0.09%.
For `O=C(CCCNS(=O)(=O)c1cccc2nsnc12)NCCN1CCN(c2ccccc2F)CC1`, the inhibition was -3.45%.
`S=C(NCCc1ccccc1)NCc1ccccc1Cl` gave an inhibition of -3.26%.
Compound `O=C(N1CCCC1)C12CC3CC(C1)CC(C(=O)N1CCCC1)(C3)C2` has an inhibition of -2.33%.
`COc1ccc(NC(=O)c2c(C)oc3c2CCCC3)cc1` gave an inhibition of -5.6%.
For `COc1cccc(/C=N/Nc2cc(C)nc(-c3ccccc3O)n2)c1O`, the inhibition was 71.2% (active).
Work on `O=C(CN1CCCCCC1)NCCN1C(=O)S/C(=C\c2ccccc2Cl)C1=O` yielded an inhibition of 1.89%.
For `Cc1ccc(C(=O)NNC(=O)c2cccs2)cc1`, the inhibition was 5.96%.
With `O=C(/C=C/c1ccc(Cl)cc1Cl)NCc1ccco1` the inhibition was -1.38%.
For `Cc1ccccc1CSCCNC(=O)c1ccc(Cl)c(S(=O)(=O)N2CCOCC2)c1`, the inhibition was 25.1%.
For `Cc1ccc(-c2nc(-c3cccnc3)sc2CC(=O)Nc2ccc(C)c(Cl)c2)cc1`, the inhibition was 78.2% (active).
For `O=C(CNC1CCCCC1)NCC1(c2ccccc2)CCCC1`, the inhibition was 19.4%.
In the case of `CC(Nc1nc(N2CCN(CCO)CC2)nc2ccccc12)c1ccccc1` (stereo unspecified), the inhibition is reported as 16.7%.
With `Cc1ccc(SCCC(=O)NC(C(C)C)C(C)C)cc1` the inhibition was 59.5% (active).
Compound `COc1ccc(C(=O)Nc2ccc(N3CCC(C)CC3)cc2)cc1Br` has an inhibition of -6.43%.
`Cn1c(=O)c2c(nc(CN3CCOCC3)n2Cc2ccccc2)n(C)c1=O` showed an inhibition of -4.56%.
In the case of `C/C(=N\Nc1ncc(Cl)cc1Cl)c1cccs1`, the inhibition is reported as 19%.
Work on `NC(=O)C1=C[C@H](c2csc3ccccc23)C[C@H](OCc2ccc(CO)cc2)O1` yielded an inhibition of 14.5%.
`COc1cc(OC)cc(-c2nc3nc(C)c(CCC(=O)NCc4ccco4)c(C)n3n2)c1` gave an inhibition of 2%.
In the case of `COc1ccc(C(=O)NC2CCN(C(=S)NCCc3ccccc3)CC2)cc1`, the inhibition is reported as -3.89%.
For `O=C(CCN1CCCCC1)N=Nc1c(O)[nH]c2ccccc12`, the inhibition was 11.4%.
In the case of `O=C(COc1ccccc1Cl)Nc1ccc(C(=O)c2ccc(C(=O)O)cc2)cc1`, the inhibition is reported as 0.1%.
Work on `CC(C)CC(CC(C)C)=NNC(=O)c1ccc(CSc2nncn2C)cc1` yielded an inhibition of -4.77%.
In the case of `C=CCN(CC=C)CCOc1ccccc1[N+](=O)[O-]`, the inhibition is reported as 12.2%.
Work on `O=C1C2C3C=CC(C3)C2C(=O)N1c1ccc(-c2nc3ccccc3c(=O)o2)cc1` (stereo unspecified) yielded an inhibition of -7%.
With `O=C(NCc1ccccc1Cl)C1CCN(S(=O)(=O)N2CCOCC2)CC1` the inhibition was -5.43%.
`S=c1[nH]nc(CSCc2ccc(Cl)cc2Cl)n1-c1ccccc1` gave an inhibition of 14.5%.
With `Fc1ccc2[nH]c3c(N4CCN(Cc5ccc6c(c5)OCO6)CC4)ncnc3c2c1` the inhibition was 77.8% (active).
With `CCOC(=O)c1ccc(NC2Nc3cc(C)nn3S2)cc1` (stereo unspecified) the inhibition was 1.08%.
In the case of `COc1ccc(C(=O)Nc2ccc(NC(=O)C(C)C)nc2)cc1`, the inhibition is reported as 25.1%.
With `Nc1nnc(SCn2nnc3ccccc3c2=O)s1` the inhibition was -7.44%.
`O=C(O)c1cnn2c(C(F)(F)F)cc(-c3ccccc3)nc12` gave an inhibition of -4.02%.
`CCC1CCCCN1C(=O)CSc1nc(C)cc(C)n1` (stereo unspecified) gave an inhibition of 11.3%.
For `CC1(C)CC(N(Cc2ccccc2)C(=O)Cc2ccccc2)CCO1` (stereo unspecified), the inhibition was 3.41%.
Compound `O=c1[nH]oc(O)c1-c1ncc(C(F)(F)F)cc1Cl` has an inhibition of -7.85%.
`CSc1ccc(CN(C)CC(=O)NCc2ccc(F)cc2)cc1` showed an inhibition of -5.11%.
Work on `NNC(=O)C1CC(O)CN1S(=O)(=O)c1ccc(Cl)cc1` (stereo unspecified) yielded an inhibition of 4%.
Compound `COc1ccc(-c2nc(N)sc2C2(O)C(=O)Nc3c(Br)cc(F)cc32)cc1OC` (stereo unspecified) has an inhibition of -2.63%.
`CC(=O)Nc1nc(N(C)C)nc(N(C)C)n1` showed an inhibition of 2.36%.
For `COC(=O)Nc1c(C)n(C)n(-c2ccccc2)c1=O`, the inhibition was -8.78%.
For `Cc1ccc(OCC(O)CN2CCN(CC(O)COc3ccc(C)cc3Cl)CC2)c(Cl)c1` (stereo unspecified), the inhibition was -0.86%.
Compound `COc1cc(/C=C/C(=O)O)cc(S(=O)(=O)Nc2ccccc2SC)c1OC` has an inhibition of 46.9%.
With `O=C(COC(=O)CNC(=O)c1ccccc1F)NCC(F)(F)F` the inhibition was -0.59%.
Work on `N#C/C(=C\c1ccccc1C(F)(F)F)C(=O)Nc1ccccc1F` yielded an inhibition of 7.15%.
In the case of `CCOC(=O)N/N=C/c1cccnc1`, the inhibition is reported as 1.46%.
`Clc1ccc(-c2csc(-c3ccncc3)n2)cc1` gave an inhibition of 5.86%.
With `Cc1ccc(-n2c(SCC(=O)Nc3ncc(Cl)cc3Cl)nc3ccccc32)cc1` the inhibition was 89.5% (active).
Compound `N/C(=N\OC(=O)c1ccc([N+](=O)[O-])cc1)c1ccccn1` has an inhibition of 1.71%.
For `O=C(/C=C/c1ccc2c(c1)OCO2)NCc1cn2cc(Cl)ccc2n1`, the inhibition was -4.11%.
`CC[N+]1(CC)CC2=Cc3ccccc3CC2C1` (stereo unspecified) showed an inhibition of -4.49%.
Work on `CCCCC(=O)Nc1ccc2c(c1)OCCO2` yielded an inhibition of 1.71%.
`CCN(C(=O)CN1CCN(Cc2ccccc2)CC1)c1c(N)n(Cc2ccccc2)c(=O)[nH]c1=O` showed an inhibition of -0.59%.
For `CCN1CCN(Cc2c(O)ccc3c(=O)c(-c4ccc(OC)c(OC)c4)c(C(F)(F)F)oc23)CC1`, the inhibition was 99.8% (active).
For `Cc1ccccc1NC(=O)c1ccccc1`, the inhibition was -0.75%.
With `CC(C)(C)NC(=O)C(=O)NCc1ccncc1` the inhibition was 77.7% (active).
With `O=C(O)c1ccc(N/N=C/c2cn(-c3ccccc3)nc2-c2cccs2)cc1` the inhibition was 46.2%.
In the case of `COc1ccc(C(=O)/C=C/c2ccc(OC3CSC3)cc2)cc1`, the inhibition is reported as 75.7% (active).
For `CCOC(=O)c1cnc2ccc(F)cc2c1Nc1ccc2c(c1)OCCO2`, the inhibition was 85.4% (active).
In the case of `CSc1ncccc1C(=O)N1CCCC(CCC(=O)NCc2ccccc2F)C1` (stereo unspecified), the inhibition is reported as -5.49%.
Work on `CC(C)(C)C(=O)Nc1ccc(C(=O)N/N=C/c2ccccc2OC(=O)c2ccc(Cl)cc2Cl)cc1` yielded an inhibition of 40.8%.
Work on `C/C(=N\Nc1nc(N2CCOCC2)nc(N2CCOCC2)n1)c1ccc([N+](=O)[O-])cc1` yielded an inhibition of 7.51%.
`Cc1cc(C)n2nc(SCC(N)=O)nc2n1` showed an inhibition of 4.1%.
